From PubChem BioAssay come the findings set out here.

Values without a mark were called inactive. The rule behind the calls is not given here.

Pantothenate synthetase (Mycobacterium tuberculosis (strain ATCC 25618 / H37Rv)), sequence (P9WIL5 whole entry, looked up): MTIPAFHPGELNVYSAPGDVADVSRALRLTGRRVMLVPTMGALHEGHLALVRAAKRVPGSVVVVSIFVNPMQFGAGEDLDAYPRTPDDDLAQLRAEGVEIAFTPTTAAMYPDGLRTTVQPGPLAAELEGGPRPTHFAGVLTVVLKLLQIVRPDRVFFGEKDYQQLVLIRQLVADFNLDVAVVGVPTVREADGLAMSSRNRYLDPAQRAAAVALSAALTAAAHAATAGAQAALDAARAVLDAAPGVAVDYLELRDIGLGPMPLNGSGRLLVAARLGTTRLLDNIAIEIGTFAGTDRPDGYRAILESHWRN

The assay concerns the target Pantothenate synthetase (Mycobacterium tuberculosis (strain ATCC 25618 / H37Rv)) (UniProt P9WIL5). The assay can be described thus: Recombinant Mtb pantothenate synthetase (PanC) inhibitors, coupled enzyme, confirmatory (AID 375).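 Note: 0% = full reaction with vehicle and 100% = no enzyme background.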 Particulars: coupled enzyme assay; at 10 µM, active compounds read high.
For orientation: inhibition means the share of the control response that was lost under treatment. `Cc1c(NC2=NC3(CCCCC3)Cc3ccccc32)c(=O)n(-c2ccccc2)n1C`: the inhibition was 2%. Turning to `C(=C\c1ccccc1)/CN1CCN(C(c2ccccc2)c2ccccc2)CC1`, the inhibition was 0%.

On to `CCOC(=O)C1C(=O)NC(SCC(=O)Nc2nccs2)=C(C#N)C1c1ccccc1OCC` (stereo not given), for which the inhibition is 0%.

Take `O=C(CCN1C(=O)C2C3C=CC(C3)C2C1=O)N1CCN(c2ccccc2Cl)CC1` (stereo not given): the inhibition is 3%.

On to `COc1ccccc1N1CCN(CC(O)c2ccc3cc[nH]c3c2)CC1` (stereo not given), for which the inhibition was 5%. Regarding `CCOc1ccc(C2CC(c3ccccc3C)n3nc(N)nc3N2)cc1` (stereo not given), the inhibition is 0%. As for `COCCN(CC(=O)Nc1ccccc1C)S(=O)(=O)c1ccc(S(=O)(=O)N2CCCC2)cc1`, the inhibition was 0%. On to `Cc1cc(C)n(S(=O)(=O)c2cc(C(=O)O)c(Cl)cc2Cl)n1`, for which the inhibition was 0%. For `COC(=O)c1ccccc1NC(=O)C1CCN(S(=O)(=O)c2cc(C)ccc2OC)CC1` the value was 0%; for `Nn1c(SCC(=O)NC2CCCCC2)nnc1-c1ccc(Cl)cc1`, 2%.

`CCOC(=O)N1CCN(Cc2nc3c(c(=O)n(C)c(=O)n3C)n2Cc2ccc(F)cc2)CC1`: the inhibition is 2%. Regarding `CCCn1c(O)c(CN2CCCC(C)C2)c(C)c(C#N)c1=O` (stereo not given), the inhibition is 10%. `CCCCC[C@H](O)/C=C/C1=C(CCCCCCC(=O)O)C(=O)CC1`: the inhibition was 0%. Regarding `COC(=O)c1cccc(NC(=O)CN2CCN(Cc3ccccc3)CC2)c1`, the inhibition is 2%.

With `Cc1nnc2ccc(N3CCN(c4cccc(C(F)(F)F)c4)CC3)nn12`, the inhibition was 0%. For `COc1ccc(C2NC(c3ccc(OC)c(OC)c3OC)C(C)C(=O)C2C)c(OC)c1OC` (stereo not given) the value was 0%; for `CC1(C)OC(=O)C(=CNC(CCC(N)=O)C(=O)O)C(=O)O1` (stereo not given), 3%; for `CCOC(=O)CSc1nnc(-c2cccnc2)n1Cc1ccccc1`, 0%.

For `CCCn1c(SCC(=O)NCc2ccco2)nc2c1c(=O)n(C)c(=O)n2C`, the inhibition is 11%.

Consider `COc1ccccc1N1CCN(C(=O)C2CCN(S(=O)(=O)c3ccc(F)cc3)CC2)CC1`, for which the inhibition was 0%.

`CC(=O)c1ccc(OCC(O)CN2CCN(Cc3ccc4c(c3)OCO4)CC2)cc1` (stereo not given): the inhibition was 3%.

Turning to `Cc1cc(=O)n2nc(N3CCC(C(=O)N4CCN(Cc5ccccc5)CC4)CC3)sc2n1`, the inhibition was 2%. With `C#CCN1C(=O)C(O)(CC(=O)c2cc(OC)ccc2OC)c2ccccc21` (stereo not given), the inhibition was 6%.

Consider `CC(=O)Nc1ccc(-c2cc3ccccc3o2)cc1`, for which the inhibition is 8%. `O=C(COc1nnc2ccccn12)N1CCN(S(=O)(=O)c2ccccc2)CC1`: the inhibition was 1%. In the case of `O=C(CN1CCOCC1)N1CCCc2c1c(=O)oc1ccc(OCc3ccccc3)cc21`, the inhibition was 4%.

On to `CCC1(C(=O)OC)NC(c2cccc(F)c2)C2C(=O)N(C)C(=O)C21` (stereo not given), for which the inhibition was 3%.

With `CN1CCN(c2nc3c(c(=O)n(C)c(=O)n3C)n2Cc2cccc3ccccc23)CC1`, the inhibition was 0%. With `CC(C)(C#N)Nn1cnnc1`, the inhibition is 0%. Take `O=C(OCCCCN1C(=O)c2ccccc2C1=O)c1n[nH]c2ccccc12`: the inhibition is 2%. For `CC(C)(CO)NC(=O)CCCOc1ccc(Cl)cc1Cl` the value was 0%; for `COc1ccc(Br)cc1S(=O)(=O)N1CCOCC1`, 0%.

As to `O=S1(=O)C=C(Sc2nc3ccccc3s2)c2ccccc21`, the inhibition was 0%.

For the molecule `CCC(=O)N(Cc1ccco1)c1nc(-c2cc(OC)ccc2OC)cs1`, the inhibition is 0%. In the case of `CCOCCCNS(=O)(=O)c1ccc2c(c1)oc(=O)n2CC(=O)OCC`, the inhibition is 8%.

With `COc1ccc(C(N)=O)cc1N`, the inhibition was 0%.

Take `Cc1ccc(SCC(=O)NCCN2C(=O)CSC2=O)c(C)c1`: the inhibition was 0%. For `COc1ccc(N(C(=O)c2ccco2)S(=O)(=O)c2cc(OC)ccc2OC)cc1`, the inhibition is 0%. As to `O=C(NCc1ccc(F)cc1)c1cc2ccccn2n1`, the inhibition was 1%. Regarding `COCCn1nnnc1C(c1cc2ccc(OC)cc2[nH]c1=O)N1CCc2ccccc2C1` (stereo not given), the inhibition is 0%.
